PPC-1+TRAIL kill: compounds killing PPC-1 cancer cells with TRAIL present, primary screen, TRAIL potentiator project, ATPLite luminescence, uHTS | AID 1443, 2008 | 220,000 compounds, 0.41% hits | cell killing (% activity), % at 4 µM or 5 µM | PPC-1 cells + TRAIL, ATPLite viability luminescence;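 active = cell killing above 50% in the first pass at 4 µM, then a duplicate retest at 5 µM averaging 50% or more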;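 also: plate controls were cells with TRAIL plus DMSO for no effect and medium-only wells lacking cells for full effect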
SENP8 block-1: SENP8 protease inhibitors, primary screen, biochemical, luminescence; Sentrin-specific protease 8 (Homo sapiens), Q96LD8; purified SENP8, Z-RLRGG-aminoluciferin cleavage; inhibition, % at 10 µM; 330,000 compounds, 1.2% hits; AID 2540, 2010; in the data active = inhibition above about 50%
SENP7 inh: SENP7 protease inhibitors, primary screen, biochemical, luminescence, uHTS. Sentrin-specific protease 7 (Homo sapiens), Q9BQF6. recombinant SENP7, Z-RLRGG-aminoluciferin luminescence, 40 min. inhibition, % at 5 µM. 330,000 compounds, 1.5% hits;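 active = inhibition above about 50% at the single test dose, limit read from the data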;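 also: plate controls were DMSO with enzyme for no effect and no enzyme buffer wells for full effect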
SENP8 block-2: human SENP8 protease inhibitors, primary screen, biochemical, fluorescence, Nedd8 protein substrate, uHTS. 360,000 compounds, 0.64% hits. recombinant SENP8. inhibition, % at 20 µM. Sentrin-specific protease 8 (Homo sapiens), Q96LD8; in the data active = inhibition mostly above about 40%, no sharp cut-off; inactive = mostly below about 27%
TRAIL sens C8: viability loss with TRAIL in NB7+C8 cells, primary screen, TRAIL sensitizer project, cell-based, ATPlite luminescence | 360,000 compounds, 1% hits | inhibition (viability loss, TRAIL sensitization), % at 10 µM;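 active = compounds causing at least 50% loss of cell viability in the single-dose screen, relative to plate controls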
SENP6 inh: SENP6 protease inhibitors, primary screen, biochemical, luminescence, uHTS; Sentrin-specific protease 6 (Homo sapiens), Q9GZR1; Recombinant SENP6 catalytic domain, aminoluciferin luminescence; inhibition, % at 10 µM; 330,000 compounds, 1.8% hits; AID 2599, 2010;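 active = inhibition above about 50% at the single tested dose, limit read from the data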;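 also: plate controls were DMSO wells with enzyme for no effect and DMSO wells lacking enzyme for full effect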
Target sequence (Q9GZR1 628-1112 limits assumed): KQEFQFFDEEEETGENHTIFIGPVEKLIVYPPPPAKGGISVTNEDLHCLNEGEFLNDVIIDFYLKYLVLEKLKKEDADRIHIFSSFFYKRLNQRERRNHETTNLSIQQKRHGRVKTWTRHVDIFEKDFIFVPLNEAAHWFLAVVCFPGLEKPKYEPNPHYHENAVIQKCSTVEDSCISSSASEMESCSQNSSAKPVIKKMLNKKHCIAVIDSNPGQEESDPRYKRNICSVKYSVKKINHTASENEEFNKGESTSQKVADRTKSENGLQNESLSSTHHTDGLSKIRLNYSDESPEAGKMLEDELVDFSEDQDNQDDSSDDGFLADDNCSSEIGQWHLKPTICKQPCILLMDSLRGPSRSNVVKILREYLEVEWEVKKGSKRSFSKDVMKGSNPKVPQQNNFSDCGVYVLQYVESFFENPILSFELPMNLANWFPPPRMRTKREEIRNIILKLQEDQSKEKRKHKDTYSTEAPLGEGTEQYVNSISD
PPC-1 tox: cytotoxicity in PPC-1 cells, confirmation, cytotoxicity control for TRAIL apoptosis potentiator project, cell-based, ATP content luminescence; AID 1447, 2008; shares compounds with PPC-1+TRAIL kill; 1,200 compounds, 50% hits; PPC-1 viability, ATPlite luminescence, overnight; cytotoxicity, % at 5 µM;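 active = reconfirmed compounds whose average cytotoxicity reaches 50% or more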;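 also: 0% = DMSO-treated cells and 100% = wells holding medium but no cells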
Numbers without * were called inactive; i = inactive; nt = not tested or not shown. In the library only some 3% were active in any assay of this set; here they are far more common.

SMILES | PPC-1+TRAIL kill | SENP8 block-1 | SENP7 inh | SENP8 block-2 | TRAIL sens C8 | SENP6 inh | PPC-1 tox
Cc1ccc(CN2[C@@H](Cc3ccccc3)C(=O)CS2(=O)=O)cc1 | nt | 4 | 4 | -34 | 64* | 8 | nt
O=C(NCC(=O)N1CC=C(c2ccccc2)CC1)c1ccc(F)cc1 | nt | -2 | -11 | -1 | 2 | -5 | nt
CC(C)(C)C(=O)Nc1ccc(-c2cn3ccsc3n2)cc1 | 91* | -5 | 1 | 17 | 90* | -4 | 90*
CC(=O)Nc1cc(-c2ccc(N(C)C)cc2)cn2c(-c3ccc(F)c(Cl)c3)cnc12 | nt | nt | nt | -494 | 24 | nt | nt
CCn1c(SC)nc2c(c1=O)SC(C)C2 (stereo unspecified) | 3 | -2 | -4 | 10 | -3 | -7 | 4
CCN1CCN(c2ccc(S(=O)(=O)N3CCCCC3)cc2NC(=O)c2ccc([N+](=O)[O-])s2)CC1 | nt | 10 | 11 | 3 | 53* | -1 | nt
O=C(NCCN1CCOCC1)C1CC(=O)N(c2cccc(C(F)(F)F)c2)C1 (stereo unspecified) | nt | -3 | 1 | 11 | -3 | -14 | nt
Cc1cccc(NC(=O)c2onc3c2CCCC3)c1C | -4 | 24 | 25 | 11 | 21 | 49 | nt
Cc1nc2ccc(NC(=O)c3cccs3)cc2s1 | nt | -12 | -2 | 2 | -12 | -7 | nt
N#Cc1ccsc1NC(=O)CN(Cc1ccccc1)Cc1ccccc1 | 4 | -3 | 3 | 22 | -2 | -12 | nt
COC[C@H]1CCCN1c1ccc2c(c1)O[C@@H](COCc1ccccc1)CN([C@H](C)c1ccccc1)S2(=O)=O | nt | nt | nt | 25 | -13 | nt | nt
Cc1cc(=O)[nH]c(SCC(=O)N2CCCCCC2)n1 | 14 | -2 | -3 | 13 | 4 | -14 | 13
CCc1c(C)n2nc(C)cc2[nH]c1=O | 14 | -1 | 2 | -23 | -19 | 4 | 12
CS(=O)(=O)c1ccc(Cl)c(NC(=O)CSc2nnc3n2CCCCC3)c1 | nt | nt | nt | 10 | -2 | nt | nt
CCOc1ccc(-c2ccc(SCC(=O)Nc3nnc(CC)s3)nn2)cc1 | 70* | 11 | 2 | 13 | 67* | 8 | 68*
Cc1cc(OC(=O)c2ccc(S(=O)(=O)N3CCOCC3)cc2)c([N+](=O)[O-])c(=O)[nH]1 | -11 | nt | nt | 5 | -5 | nt | 6
COC(=O)[C@]12CCCCC=C1N(Cc1cccc3ccccc13)C(=O)[C@H](CC(=O)NCC13CC4CC(CC(C4)C1)C3)C2 | nt | nt | nt | 17 | 5 | nt | nt
CCOc1ccc(C/C(N)=N/n2cnnc2)cc1 | 15 | -3 | -3 | 21 | -16 | -13 | 17
Cc1nc(NCC2CCCO2)nc2c1C(=O)CC(C)(C)C2 (stereo unspecified) | 36 | -11 | -3 | 9 | 7 | -9 | nt
COCCN(C(=O)COC(=O)CNC(=O)c1ccc(C)cc1)c1c(N)n(Cc2ccccc2)c(=O)[nH]c1=O | nt | nt | nt | 0 | -18 | nt | nt
CC(=O)c1ccc(NC(=O)c2ccc(N3CCCC3=O)cc2)cc1 | nt | 0 | -8 | 2 | 8 | -21 | nt
CC(=O)N1CCN(C(=O)c2cccc(S(=O)(=O)Nc3c(C)n(C)n(-c4ccccc4)c3=O)c2)CC1 | nt | -1 | 7 | 1 | 0 | -18 | nt
Oc1cc(-c2ccc(N3CCCCC3)nc2)cc2cccnc12 | nt | -2 | 45 | i | 74* | 29 | nt
Cc1cccc(-c2cc(N)n(-c3ccccc3)n2)c1 | 28 | nt | nt | 29 | 24 | nt | 27
CC(C)c1ccc(COc2ccc(C(=O)N3CCOCC3)cc2)cc1 | -14 | 2 | 7 | 4 | 20 | 3 | nt
C(=N\Nc1nc(-c2ccccn2)nc2ccccc12)/c1ccccc1 | 69* | -5 | -7 | nt | nt | -6 | 73*
C=CCNC(=O)/C(=C/c1cccc([N+](=O)[O-])c1)NC(=O)c1ccccc1 | 2 | -9 | -4 | 21 | 3 | 3 | 6
